One may read the viability as a read-out of living cells in per cent, often relative to untreated cells.

Results with a measured potency or affinity are listed apart. A number with no mark means an inactive call. The rule behind the calls is not given here.

The test is described as follows: cytotoxicity control, cell-based, set 2 (AID 504682). To be noted: HepG2 cytotoxicity; series mostly up to 50 µM; viability: at the top concentration.
As for `COC(=O)c1ccc(CNc2c(N3CCCC3)c(=O)c2=O)cc1`, the “viability” value is 97.2%.

As for `O=C1C(Br)=Cc2cccc3cccc1c23`, the “viability” value was 92.1%.

Consider `O=C(CSc1nc2ccccc2c(=O)[nH]1)NCc1ccc(Cl)cc1`, for which the “viability” value is 89.5%.

For the molecule `Cc1nc(SCc2ccccc2Cl)[nH]c(=O)c1C`, the “viability” value was 100%.

In the case of `CCc1ccc(/C=C2/C(=O)N(C)C(=S)N2CC(=O)OC)s1`, the “viability” value is 80%.

Regarding `O=c1[nH]c(=S)[nH]c2ccccc12`, the “viability” value was 96.8%.

With `CCOC(=O)CSc1nc(C)c(C)c(=O)[nH]1`, the “viability” value was 103%.

For the molecule `O=C(/C=C/c1ccccc1)N1CCN(CCN2C(=O)c3cccc4cccc(c34)C2=O)CC1`, the “viability” value is 96.5%.

Consider `CC[N+](C)(CC)CCCCOc1ccc2c(c1)C(=O)c1cc(OCCCC[N+](C)(CC)CC)ccc1-2`, for which the “viability” value is 87%.

For the molecule `Cc1cc(=O)[nH]c(SCC(=O)Nc2ccccc2)n1`, the “viability” value was 92.8%.

Regarding `CCOC(=O)CNC(=O)[C@H](Cc1ccccc1)NC(=O)OCc1ccccc1`, the “viability” value was 98.7%.

In the case of `CC(=NCc1ccc2c(c1)OCO2)C1=C(O)c2ccccc2C1=O`, the “viability” value is 97.2%.

As to `COC(=O)C(C)Oc1ccc(-c2nccc(-c3ccccn3)n2)cc1` (stereo not given), the “viability” value is 92.1%.

Consider `CCSc1nc(C)c(C)c(=O)[nH]1`, for which the “viability” value was 101%.

`COC(=O)C(C)Oc1ccc(Cc2ncc(C(F)(F)F)cc2Cl)cc1` (stereo not given): the “viability” value was 97.9%.

As to `CCSc1nc2ccccc2c(=O)[nH]1`, the “viability” value is 103%.

For `O=C(CSc1nc(O)cc(=O)[nH]1)Nc1ccccc1`, the “viability” value was 94.9%.

Turning to `COc1cc(NC(=O)C/C(C)=N/NC(=O)c2ccccn2)c(OC)cc1Cl`, the “viability” value is 80%.

`CCOC(=O)COc1ccc(/C=C2\NC(=S)N(CC)C2=O)cc1`: the “viability” value was 99.4%.

On to `Cc1[nH]c(=S)[nH]c(=O)c1C`, for which the “viability” value was 95.4%.

For the origin of these results see PubChem BioAssay AID504682 (Southern Research Specialized Biocontainment Screening …, 2011).
